# Experimental data taken from PubChem BioAssay (EPA / NIEHS).
# Records with an inconclusive call do not appear. Activity calls are given as the source filed them. The calls were made as follows: active = hit-call score of the fitted dose curve at least 0.9, where 1 is the maximum; inconclusive = response in the unintended direction; inactive = score below 0.9.
# What was measured:
# [1] = target: human Protein Tyrosine Phosphatase Receptor Type M (PTPRM), PTPRM (gene 5797) (UniProt P28827); test: NVS_ENZ_hPTPRM: NovaScreen (NVS) Enzymatic Assay for human Protein Tyrosine Phosphatase Receptor Type M (PTPRM) (AID 2283215)
# In short: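 Cell-free recombinant PTPRM with fluorogenic substrate; product separated from substrate by electrophoretic mobility shift and read by fluorescence, 1.33 h after dosing. Primary screen single concentration (25 uM) in duplicate; actives retested in concentration series; loss of signal versus DMSO.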
# [2] = target: human Tropomyosin Receptor Kinase A (TRKA), NTRK1 (gene 4914) (UniProt P04629); test: NVS_ENZ_hTrkA: NovaScreen (NVS) Enzymatic Assay for human Tropomyosin Receptor Kinase A (TRKA) (AID 2283224)
# Experimental: NVS_ENZ_hTrkA is a biochemical, single-readout assay that uses extracted gene-proteins in a cell-free assay. Measurements were taken 1 hour after chemical dosing in a 384-well plate.NVS_ENZ_hTrkA is one of one assay component(s) measured or calculated from the NVS_ENZ_hTrkA assay. It is designed to make measurements of enzyme activity, a form of enzyme reporter, as detected with fluorescence intensity signals by Fluorescence and electrophoretic mobility shift technology.Data from the assay component NVS_ENZ_hTrkA was analyzed into 1 assay endpoint. This assay endpoint, NVS_ENZ_hTrkA, was analyzed in the positive analysis fitting direction relative to DMSO as the negative control and baseline of activity. Using a type of enzyme reporter, loss-of-signal activity can be used to understand changes in the enzymatic activity as they relate to the gene NTRK1. Furthermore, this assay endpoint can be referred to as a primary readout, because this assay has produced multiple assay endpoints where this one serves a enzymatic activity function. To generalize the intended target to other relatable targets, this assay endpoint is annotated to the kinase intended target family, where the subfamily is receptor tyrosine kinase. […]
# [3] = target: human Vascular Endothelial Growth Factor Receptor 3 (VEGFR3), FLT4 (gene 2324) (UniProt P35916); test: NVS_ENZ_hVEGFR3: NovaScreen (NVS) Enzymatic Assay for human Vascular Endothelial Growth Factor Receptor 3 (VEGFR3) (AID 2283229)
# In short: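 Cell-free recombinant VEGFR3 kinase reaction with fluorescent substrate, read 1 h after dosing by electrophoretic mobility shift separation of substrate and product. Single-concentration duplicate screen at 25 uM, then concentration-response up to 50 uM; loss of activity versus DMSO.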
# [4] = target: rat Catechol-O-Methyl Transferase (COMT), Comt (gene 24267) (UniProt P22734); test: NVS_ENZ_rCOMT: NovaScreen (NVS) Enzymatic Assay for rat Catechol-O-Methyl Transferase (COMT) (AID 2283235)
# In short: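 Cell-free enzyme activity with protein extracted from rat dorsal striatum, measured by HPLC with absorbance detection. Compounds screened at 25 uM in duplicate; actives then run in concentration-response up to 50 uM, loss of signal versus DMSO.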
# [5] = tested on: bovine Angiotensin II Receptor Type 2 (AT2), gene 407157; test: NVS_GPCR_bAT2: NovaScreen (NVS) G Protein-Coupled Receptor Assay for bovine Angiotensin II Receptor Type 2 (AT2) (AID 2283240)
# In short: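 Radioligand displacement on bovine cerebellar membranes, 1 hour incubation, filter-based scintillation counting; loss of signal vs DMSO. Duplicate single-point screen at 25 uM, then concentration-response to 50 uM maximum.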
# [6] = target: bovine Dopamine Receptor (DR), Non-selective Binding, DRD1 (gene 281125) (UniProt Q95136); test: NVS_GPCR_bDR_NonSelective: NovaScreen (NVS) G Protein-Coupled Receptor Assay for bovine Dopamine Receptor (DR), Non-selective Binding (AID 2283241)
# In short: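 Bovine striatal membranes; radioligand displacement read by filtration and scintillation counting 1 h after dosing, loss of signal vs DMSO. Screened in duplicate at 25 uM, then concentration-response for hits.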
# [7] = tested on: bovine Histamine 1 Receptor (H1), gene 281231; test: NVS_GPCR_bH1: NovaScreen (NVS) G Protein-Coupled Receptor Assay for bovine Histamine 1 Receptor (H1) (AID 2283246)
# In short: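 Radioligand displacement on bovine cerebellar membranes, 1 h after dosing, filter-based scintillation read-out; loss of signal vs DMSO. Duplicate single-concentration screen at 25 uM, then concentration-response up to 50 uM for hits.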
# [8] = target: Adenosine receptor A1 (Bos taurus) (UniProt P28190); test: NVS_GPCR_bAdoR_NonSelective: NovaScreen (NVS) G Protein-Coupled Receptor Assay for bovine Adenosine Receptor (AdoR), Non-selective Binding (AID 2283244)
# In short: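 Bovine striatal membranes, radioligand displacement binding, 1 h after dosing, filter-based scintillation counting. Screened in duplicate at 25 uM, then concentration-response up to 50 uM; loss of specific binding relative to DMSO.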
# [9] = tested on: guinea pig Leukotriene B4 Receptor (LTB4), gene 100379538; test: NVS_GPCR_gLTB4: NovaScreen (NVS) G Protein-Coupled Receptor Assay for guinea pig Leukotriene B4 Receptor (LTB4) (AID 2283247)
# In short: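 Radioligand displacement on guinea pig spleen membranes, filter-based scintillation counting 2 h after dosing. Primary duplicate single point at 25 uM; hits over threshold (e.g. 30% inhibition) run in concentration-response up to 50 uM, DMSO baseline.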
# human Tropomyosin Receptor Kinase A (TRKA), NTRK1 (gene 4914), sequence (P04629 whole entry, looked up): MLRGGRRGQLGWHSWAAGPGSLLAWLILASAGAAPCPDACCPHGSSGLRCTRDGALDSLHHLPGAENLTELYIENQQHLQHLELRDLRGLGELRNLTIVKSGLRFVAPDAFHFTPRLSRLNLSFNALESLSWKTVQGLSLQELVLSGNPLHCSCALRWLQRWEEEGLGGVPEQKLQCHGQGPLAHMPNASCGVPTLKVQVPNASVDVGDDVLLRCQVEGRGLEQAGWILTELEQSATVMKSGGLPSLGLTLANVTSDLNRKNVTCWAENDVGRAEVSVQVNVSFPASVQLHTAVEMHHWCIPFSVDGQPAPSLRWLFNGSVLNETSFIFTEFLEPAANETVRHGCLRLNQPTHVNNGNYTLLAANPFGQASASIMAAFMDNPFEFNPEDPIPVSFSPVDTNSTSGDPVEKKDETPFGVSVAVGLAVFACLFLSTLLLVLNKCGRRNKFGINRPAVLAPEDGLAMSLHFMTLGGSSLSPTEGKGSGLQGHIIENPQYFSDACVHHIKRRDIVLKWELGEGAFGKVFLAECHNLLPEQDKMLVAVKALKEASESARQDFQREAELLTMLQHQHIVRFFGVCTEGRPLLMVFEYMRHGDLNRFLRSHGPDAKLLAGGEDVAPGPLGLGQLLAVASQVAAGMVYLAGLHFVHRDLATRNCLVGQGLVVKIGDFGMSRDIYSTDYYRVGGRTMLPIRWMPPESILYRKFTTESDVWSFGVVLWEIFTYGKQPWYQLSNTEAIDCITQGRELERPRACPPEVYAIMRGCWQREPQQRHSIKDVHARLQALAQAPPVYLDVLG
# human Vascular Endothelial Growth Factor Receptor 3 (VEGFR3), FLT4 (gene 2324), sequence (P35916 whole entry, looked up): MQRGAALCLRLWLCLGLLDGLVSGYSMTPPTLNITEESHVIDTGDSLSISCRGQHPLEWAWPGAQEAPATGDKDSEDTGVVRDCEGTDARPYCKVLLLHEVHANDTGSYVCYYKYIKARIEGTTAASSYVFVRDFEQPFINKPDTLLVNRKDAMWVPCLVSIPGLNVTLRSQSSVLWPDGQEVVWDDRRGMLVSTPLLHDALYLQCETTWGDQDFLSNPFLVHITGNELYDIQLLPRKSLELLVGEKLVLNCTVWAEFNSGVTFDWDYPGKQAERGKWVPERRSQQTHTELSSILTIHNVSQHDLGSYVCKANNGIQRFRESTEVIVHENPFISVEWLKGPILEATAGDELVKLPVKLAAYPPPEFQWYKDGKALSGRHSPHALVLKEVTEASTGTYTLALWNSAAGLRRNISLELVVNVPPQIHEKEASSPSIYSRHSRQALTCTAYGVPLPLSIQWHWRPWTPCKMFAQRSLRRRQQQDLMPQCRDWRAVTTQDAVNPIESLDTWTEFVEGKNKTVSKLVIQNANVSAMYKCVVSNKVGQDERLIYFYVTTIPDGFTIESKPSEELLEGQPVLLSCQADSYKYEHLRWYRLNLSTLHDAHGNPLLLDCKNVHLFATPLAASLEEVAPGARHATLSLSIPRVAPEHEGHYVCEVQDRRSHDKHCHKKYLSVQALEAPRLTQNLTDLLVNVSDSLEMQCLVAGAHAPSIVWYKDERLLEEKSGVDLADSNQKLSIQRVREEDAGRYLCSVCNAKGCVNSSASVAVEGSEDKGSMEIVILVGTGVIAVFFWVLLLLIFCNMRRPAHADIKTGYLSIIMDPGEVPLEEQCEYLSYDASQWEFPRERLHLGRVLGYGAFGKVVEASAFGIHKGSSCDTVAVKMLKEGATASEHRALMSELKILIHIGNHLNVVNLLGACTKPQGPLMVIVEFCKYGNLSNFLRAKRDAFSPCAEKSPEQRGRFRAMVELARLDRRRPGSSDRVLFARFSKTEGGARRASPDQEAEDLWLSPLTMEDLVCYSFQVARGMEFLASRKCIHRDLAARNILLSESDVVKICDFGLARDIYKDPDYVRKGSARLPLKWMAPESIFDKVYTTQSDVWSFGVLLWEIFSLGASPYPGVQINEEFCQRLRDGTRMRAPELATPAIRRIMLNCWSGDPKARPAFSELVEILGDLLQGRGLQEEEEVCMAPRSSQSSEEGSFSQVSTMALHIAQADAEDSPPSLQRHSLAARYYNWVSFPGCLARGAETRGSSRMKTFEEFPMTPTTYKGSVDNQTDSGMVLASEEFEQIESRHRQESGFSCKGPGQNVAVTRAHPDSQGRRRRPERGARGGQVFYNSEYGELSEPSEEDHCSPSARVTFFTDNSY
# rat Catechol-O-Methyl Transferase (COMT), Comt (gene 24267), sequence (P22734 whole entry, looked up): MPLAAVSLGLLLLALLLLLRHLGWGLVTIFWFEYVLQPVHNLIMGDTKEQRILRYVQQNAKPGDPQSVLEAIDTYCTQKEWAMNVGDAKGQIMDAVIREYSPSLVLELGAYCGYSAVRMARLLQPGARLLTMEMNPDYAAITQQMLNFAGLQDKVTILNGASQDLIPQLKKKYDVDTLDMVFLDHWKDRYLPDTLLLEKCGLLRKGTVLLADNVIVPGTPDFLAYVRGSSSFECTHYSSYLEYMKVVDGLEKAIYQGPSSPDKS
# bovine Dopamine Receptor (DR), Non-selective Binding, DRD1 (gene 281125), sequence (Q95136 whole entry, looked up): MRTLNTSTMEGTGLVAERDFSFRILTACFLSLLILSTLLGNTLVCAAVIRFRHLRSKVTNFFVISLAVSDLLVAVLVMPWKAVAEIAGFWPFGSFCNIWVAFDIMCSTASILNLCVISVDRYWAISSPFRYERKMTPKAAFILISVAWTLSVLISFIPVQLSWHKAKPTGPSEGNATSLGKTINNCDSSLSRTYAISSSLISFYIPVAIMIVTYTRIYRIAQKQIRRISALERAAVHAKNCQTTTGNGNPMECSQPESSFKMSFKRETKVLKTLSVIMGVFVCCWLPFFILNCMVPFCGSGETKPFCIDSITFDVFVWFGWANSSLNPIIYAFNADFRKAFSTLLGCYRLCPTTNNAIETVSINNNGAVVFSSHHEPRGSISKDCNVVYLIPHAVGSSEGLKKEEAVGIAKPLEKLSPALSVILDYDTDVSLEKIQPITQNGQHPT
# Adenosine receptor A1 (Bos taurus), sequence (P28190 whole entry, looked up): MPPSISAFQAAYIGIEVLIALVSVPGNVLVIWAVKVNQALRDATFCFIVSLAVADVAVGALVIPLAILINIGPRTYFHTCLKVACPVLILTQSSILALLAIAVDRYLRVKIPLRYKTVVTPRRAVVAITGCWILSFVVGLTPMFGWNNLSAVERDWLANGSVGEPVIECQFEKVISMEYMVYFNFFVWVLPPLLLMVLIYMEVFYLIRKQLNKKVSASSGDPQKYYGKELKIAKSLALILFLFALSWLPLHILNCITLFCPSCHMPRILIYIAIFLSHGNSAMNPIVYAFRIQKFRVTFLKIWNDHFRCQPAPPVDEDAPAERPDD
# human Protein Tyrosine Phosphatase Receptor Type M (PTPRM), PTPRM (gene 5797), sequence (P28827 whole entry, looked up): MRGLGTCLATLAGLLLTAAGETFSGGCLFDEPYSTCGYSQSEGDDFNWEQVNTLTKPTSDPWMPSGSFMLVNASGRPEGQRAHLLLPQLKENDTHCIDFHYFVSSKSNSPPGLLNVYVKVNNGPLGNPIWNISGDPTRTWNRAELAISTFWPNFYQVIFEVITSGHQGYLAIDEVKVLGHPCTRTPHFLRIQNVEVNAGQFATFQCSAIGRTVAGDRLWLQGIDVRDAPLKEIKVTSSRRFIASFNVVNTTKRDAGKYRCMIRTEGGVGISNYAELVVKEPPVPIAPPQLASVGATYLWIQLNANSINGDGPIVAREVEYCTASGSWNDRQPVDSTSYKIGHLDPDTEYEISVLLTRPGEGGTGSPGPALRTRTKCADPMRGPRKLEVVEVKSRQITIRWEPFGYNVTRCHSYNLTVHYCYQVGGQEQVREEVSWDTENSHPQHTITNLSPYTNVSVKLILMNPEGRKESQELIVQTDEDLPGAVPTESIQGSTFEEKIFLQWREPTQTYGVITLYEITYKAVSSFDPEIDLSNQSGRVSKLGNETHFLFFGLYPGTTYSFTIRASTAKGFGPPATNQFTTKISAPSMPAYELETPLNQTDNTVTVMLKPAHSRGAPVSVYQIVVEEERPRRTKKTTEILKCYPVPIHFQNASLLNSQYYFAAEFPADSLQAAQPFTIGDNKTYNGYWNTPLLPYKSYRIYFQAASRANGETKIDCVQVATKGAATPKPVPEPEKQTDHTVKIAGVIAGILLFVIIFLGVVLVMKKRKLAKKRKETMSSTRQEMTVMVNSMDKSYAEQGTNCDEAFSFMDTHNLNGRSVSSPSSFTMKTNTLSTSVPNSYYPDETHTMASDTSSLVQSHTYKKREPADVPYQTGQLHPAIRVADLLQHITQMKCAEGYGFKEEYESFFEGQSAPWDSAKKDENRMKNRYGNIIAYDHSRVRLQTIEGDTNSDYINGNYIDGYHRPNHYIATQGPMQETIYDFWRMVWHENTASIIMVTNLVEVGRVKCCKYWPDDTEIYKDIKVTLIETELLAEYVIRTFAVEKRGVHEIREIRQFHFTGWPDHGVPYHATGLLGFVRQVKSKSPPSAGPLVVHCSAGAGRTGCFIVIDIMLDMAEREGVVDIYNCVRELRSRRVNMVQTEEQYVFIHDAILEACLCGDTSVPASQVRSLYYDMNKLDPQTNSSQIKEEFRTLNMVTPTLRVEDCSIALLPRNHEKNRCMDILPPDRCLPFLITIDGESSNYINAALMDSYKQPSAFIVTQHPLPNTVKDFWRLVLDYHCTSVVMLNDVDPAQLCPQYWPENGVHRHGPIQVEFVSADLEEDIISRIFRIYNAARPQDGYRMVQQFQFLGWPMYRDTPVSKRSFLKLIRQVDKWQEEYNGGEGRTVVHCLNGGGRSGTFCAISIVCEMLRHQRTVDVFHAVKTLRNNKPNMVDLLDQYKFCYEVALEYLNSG
smiles,measurement,setting,value
O=C(OCCCCCOC(=O)c1ccccc1)c1ccccc1,outcome,[1],inactive
CC1=C(/C=C/C(C)=C/C=C/C(C)=C/CO)C(C)(C)CCC1,outcome,[2],inactive
same,outcome,[3],inactive
same,outcome,[4],inactive
FC(F)(F)C(F)(F)C(F)(F)C(F)(F)C(F)(F)C(F)(F)CCI,outcome,[2],inactive
NCCO,outcome,[3],inactive
COc1cc(-c2nc(NC(=O)c3cc4cc(C)cc(C)c4n3CC(=O)O)sc2CCC2CCCCC2)c(OC)cc1Cl,AC50,[5],29.4 µM (active)
NC(=O)Cn1c(=O)cc(CCN2CCN(c3nccc4sccc34)CC2)c2ccc(F)cc21,AC50,[6],1.26 µM (active)
same,AC50,[7],0.777 µM (active)
CCc1c(C(=O)NN2CCCCC2)nn(-c2ccc(Cl)cc2Cl)c1-c1ccc(Br)cc1,outcome,[8],inactive
Nc1ccccc1N,AC50,[8],9.16 µM (active)
Cc1ccc(C(C)C)c(O)c1,outcome,[7],inactive
Cc1oc(-c2ccccc2)nc1CCOc1cccc2c1ccn2CCC(=O)O,AC50,[9],4.96 µM (active)
O=c1c(O)c(-c2ccc(O)c(O)c2)oc2cc(O)cc(O)c12,AC50,[4],12.4 µM (active)
CCCCC(CC)COC(=O)CC(C(=O)OCC(CC)CCCC)S(=O)(=O)O (stereo not drawn),AC50,[5],19.1 µM (active)
C1CCC(SSC2CCCCC2)CC1,outcome,[6],inactive
Nc1ccc2c(c1)C(=O)c1ccccc1C2=O,outcome,[7],inactive
C[C@]12C=CC(=O)C=C1CC[C@@H]1[C@@H]2C(=O)C[C@@]2(C)[C@H]1CC[C@]2(O)C(=O)CO,outcome,[7],inactive
